# In publication PMC7862700, “An all-to-all approach to the identification of sequence-specific readers for epigenetic DNA modifications on cytosine”:
# Key:
# Test in all cases: DAPPL (digital affinity profiling via proximity ligation, sequencing); 10 mM Tris-HCl pH 7.5, 50 mM NaCl, 1 mM DTT, 4% glycerol, room temperature, 30 min; GST-TFs on glutathione beads, 16-mer random dsDNA library, 0.1% formaldehyde crosslink after washing; high values mean tight binding
# [1] = biological target: T1, FEV (Homo sapiens, UniProt Q99581 1-238); details: protein: recombinant; tags: N-terminal GST; dsDNA, one strand shown
# T1 sequence: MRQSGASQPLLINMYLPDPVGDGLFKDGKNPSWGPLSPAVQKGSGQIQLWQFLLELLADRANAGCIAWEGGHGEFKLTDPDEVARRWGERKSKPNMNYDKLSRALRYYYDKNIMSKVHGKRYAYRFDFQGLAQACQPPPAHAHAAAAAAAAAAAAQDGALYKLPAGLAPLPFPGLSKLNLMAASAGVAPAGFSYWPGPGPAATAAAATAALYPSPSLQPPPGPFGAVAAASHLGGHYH
# Method in brief: (§1)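 Binding signal is each hexamer's read frequency for a factor divided by its frequency in the tag-only sample. The factors were GST-fused human transcription factors from yeast, captured on glutathione beads, DNA-barcoded and pooled with that sample. Pools were incubated with 200 nmole of a random double-stranded 16-mer DNA library in Tris/NaCl/DTT/glycerol buffer at room temperature for 30 min, then washed, crosslinked with 0.1% formaldehyde, proximity-ligated with BsaI/T4 ligase (1 h, 37 °C), PCR-amplified and sequenced on an Illumina NextSeq500.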
# [2] = biological target: ETV5 (Homo sapiens, UniProt P41161 1-510); details: protein: recombinant; tags: N-terminal GST; dsDNA, one strand shown
# Method in brief: as §1
# [3] = biological target: HSF1 (Homo sapiens, UniProt Q00613 1-529); details: protein: recombinant; tags: N-terminal GST; chain copies: 3; dsDNA, one strand shown
# Method in brief: as §1
# [4] = biological target: T2, SPIC (Homo sapiens, UniProt Q8N5J4 1-248); details: protein: recombinant; tags: N-terminal GST; dsDNA, one strand shown
# T2 sequence: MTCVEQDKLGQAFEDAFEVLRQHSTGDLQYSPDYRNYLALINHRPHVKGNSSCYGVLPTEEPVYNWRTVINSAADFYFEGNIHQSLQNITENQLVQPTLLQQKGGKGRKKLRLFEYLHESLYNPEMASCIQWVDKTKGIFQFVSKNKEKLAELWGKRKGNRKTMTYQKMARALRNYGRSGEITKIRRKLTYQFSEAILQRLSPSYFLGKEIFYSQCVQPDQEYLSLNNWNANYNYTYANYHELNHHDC
# Method in brief: as §1
# [5] = biological target: ELF4 (Homo sapiens, UniProt Q99607 1-663); details: protein: recombinant; tags: N-terminal GST; dsDNA, one strand shown
# Method in brief: as §1
# [6] = biological target: T3, ELK4 (Homo sapiens, UniProt P28324-2 1-405); details: protein: recombinant; tags: N-terminal GST; dsDNA, one strand shown
# T3 sequence: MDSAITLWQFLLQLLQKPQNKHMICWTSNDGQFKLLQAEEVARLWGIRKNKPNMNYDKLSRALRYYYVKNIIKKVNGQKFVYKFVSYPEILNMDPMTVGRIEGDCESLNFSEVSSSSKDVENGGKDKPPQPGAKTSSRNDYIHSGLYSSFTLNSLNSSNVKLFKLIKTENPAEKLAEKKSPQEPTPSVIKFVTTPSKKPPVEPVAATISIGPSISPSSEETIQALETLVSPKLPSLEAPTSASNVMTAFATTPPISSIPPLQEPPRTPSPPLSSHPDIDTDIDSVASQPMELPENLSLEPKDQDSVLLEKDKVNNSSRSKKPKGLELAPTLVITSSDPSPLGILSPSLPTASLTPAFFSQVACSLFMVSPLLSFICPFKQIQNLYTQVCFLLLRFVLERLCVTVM
# Method in brief: as §1
# [7] = biological target: T4, ETV2 (Homo sapiens, UniProt O00321 1-342); details: protein: recombinant; tags: N-terminal GST; dsDNA, one strand shown
# T4 sequence: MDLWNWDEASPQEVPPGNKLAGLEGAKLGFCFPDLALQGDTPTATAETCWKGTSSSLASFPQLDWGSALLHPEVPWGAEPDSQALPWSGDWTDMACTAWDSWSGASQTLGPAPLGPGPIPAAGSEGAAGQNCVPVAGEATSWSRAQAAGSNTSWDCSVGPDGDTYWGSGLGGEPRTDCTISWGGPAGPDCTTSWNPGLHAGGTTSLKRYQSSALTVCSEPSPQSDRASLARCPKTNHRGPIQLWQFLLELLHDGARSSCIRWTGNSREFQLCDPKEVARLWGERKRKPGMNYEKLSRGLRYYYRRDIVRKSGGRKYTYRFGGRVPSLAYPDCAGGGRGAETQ
# Method in brief: as §1
# [8] = biological target: T5, ELF3 (Homo sapiens, UniProt P78545 1-371); details: protein: recombinant; tags: N-terminal GST; dsDNA, one strand shown
# T5 sequence: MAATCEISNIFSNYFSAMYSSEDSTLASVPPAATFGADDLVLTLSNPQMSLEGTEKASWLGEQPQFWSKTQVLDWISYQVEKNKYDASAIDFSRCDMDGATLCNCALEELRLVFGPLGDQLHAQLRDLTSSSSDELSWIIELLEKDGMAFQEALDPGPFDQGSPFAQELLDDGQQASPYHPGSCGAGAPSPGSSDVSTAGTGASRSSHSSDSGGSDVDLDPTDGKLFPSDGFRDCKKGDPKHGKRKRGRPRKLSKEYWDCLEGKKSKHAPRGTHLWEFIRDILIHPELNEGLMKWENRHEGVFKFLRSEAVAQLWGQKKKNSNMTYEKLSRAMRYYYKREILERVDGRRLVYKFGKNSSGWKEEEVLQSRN
# Method in brief: as §1
# [9] = biological target: CRX (Homo sapiens, UniProt O43186 1-299); details: protein: recombinant; tags: N-terminal GST; dsDNA, one strand shown
# Method in brief: as §1
# Chain of ETV5 (P41161 whole entry): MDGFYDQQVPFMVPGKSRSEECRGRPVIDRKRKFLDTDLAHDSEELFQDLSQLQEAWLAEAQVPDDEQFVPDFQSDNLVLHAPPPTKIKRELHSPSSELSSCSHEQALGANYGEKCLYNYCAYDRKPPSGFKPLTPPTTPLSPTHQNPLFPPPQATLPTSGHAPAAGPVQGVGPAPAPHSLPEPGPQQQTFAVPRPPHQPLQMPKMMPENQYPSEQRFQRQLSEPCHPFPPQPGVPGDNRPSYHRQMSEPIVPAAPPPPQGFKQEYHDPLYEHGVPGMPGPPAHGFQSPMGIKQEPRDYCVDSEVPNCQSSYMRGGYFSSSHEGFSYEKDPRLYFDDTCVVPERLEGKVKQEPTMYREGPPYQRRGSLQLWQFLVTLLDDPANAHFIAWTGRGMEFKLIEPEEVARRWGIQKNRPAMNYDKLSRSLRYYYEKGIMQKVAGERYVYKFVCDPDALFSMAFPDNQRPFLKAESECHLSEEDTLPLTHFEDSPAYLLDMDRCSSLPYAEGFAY
# Chain of CRX (O43186 whole entry): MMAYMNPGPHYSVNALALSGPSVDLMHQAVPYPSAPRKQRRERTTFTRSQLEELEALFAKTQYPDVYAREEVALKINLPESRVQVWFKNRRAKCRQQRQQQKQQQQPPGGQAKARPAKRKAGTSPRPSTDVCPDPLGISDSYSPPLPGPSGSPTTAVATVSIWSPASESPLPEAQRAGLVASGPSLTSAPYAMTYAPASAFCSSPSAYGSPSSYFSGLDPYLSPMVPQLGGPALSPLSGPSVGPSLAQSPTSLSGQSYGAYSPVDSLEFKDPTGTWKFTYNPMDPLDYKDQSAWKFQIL
# Chain of ELF4 (Q99607 whole entry): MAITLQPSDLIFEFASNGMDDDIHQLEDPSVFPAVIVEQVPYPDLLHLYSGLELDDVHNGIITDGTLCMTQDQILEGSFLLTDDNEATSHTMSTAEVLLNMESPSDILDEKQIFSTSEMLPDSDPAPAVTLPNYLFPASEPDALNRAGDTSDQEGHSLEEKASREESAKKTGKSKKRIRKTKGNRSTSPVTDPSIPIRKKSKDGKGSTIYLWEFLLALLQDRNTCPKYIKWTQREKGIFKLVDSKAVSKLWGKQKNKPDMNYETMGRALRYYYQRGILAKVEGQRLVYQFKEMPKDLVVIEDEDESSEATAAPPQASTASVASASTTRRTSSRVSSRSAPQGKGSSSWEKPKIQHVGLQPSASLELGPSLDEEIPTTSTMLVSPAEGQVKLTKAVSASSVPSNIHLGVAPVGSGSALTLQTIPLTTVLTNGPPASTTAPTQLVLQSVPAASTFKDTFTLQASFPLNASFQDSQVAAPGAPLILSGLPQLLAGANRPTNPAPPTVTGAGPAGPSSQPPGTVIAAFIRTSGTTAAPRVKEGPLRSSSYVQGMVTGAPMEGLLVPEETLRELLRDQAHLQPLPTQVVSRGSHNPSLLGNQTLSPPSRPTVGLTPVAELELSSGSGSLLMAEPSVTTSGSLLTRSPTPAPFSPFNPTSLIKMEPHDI
# Chain of HSF1 (Q00613 whole entry): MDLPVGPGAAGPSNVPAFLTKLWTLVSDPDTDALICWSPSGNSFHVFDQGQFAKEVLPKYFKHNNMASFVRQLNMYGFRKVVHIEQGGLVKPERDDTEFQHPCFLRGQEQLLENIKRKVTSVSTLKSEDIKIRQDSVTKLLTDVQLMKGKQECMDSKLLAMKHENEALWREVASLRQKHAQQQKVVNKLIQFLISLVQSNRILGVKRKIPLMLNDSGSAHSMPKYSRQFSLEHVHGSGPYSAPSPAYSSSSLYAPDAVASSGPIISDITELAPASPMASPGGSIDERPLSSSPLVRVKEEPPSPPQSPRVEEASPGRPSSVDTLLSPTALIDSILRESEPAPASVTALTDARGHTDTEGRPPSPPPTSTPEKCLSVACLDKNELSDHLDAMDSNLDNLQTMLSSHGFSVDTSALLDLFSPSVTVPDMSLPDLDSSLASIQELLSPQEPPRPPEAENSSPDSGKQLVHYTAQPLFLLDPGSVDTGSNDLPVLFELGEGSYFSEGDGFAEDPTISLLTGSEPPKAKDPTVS
sequence,measurement,setting,value
TCTTAC,binding signal,[1],"1.23 fold enrichment (6-mer frequency, TF over GST control)"
same,binding signal,[2],"1.28 fold enrichment (6-mer frequency, TF over GST control)"
same,binding signal,[3],"1.23 fold enrichment (6-mer frequency, TF over GST control)"
same,binding signal,[4],"1.29 fold enrichment (6-mer frequency, TF over GST control)"
same,binding signal,[5],"1.27 fold enrichment (6-mer frequency, TF over GST control)"
same,binding signal,[6],"1.34 fold enrichment (6-mer frequency, TF over GST control)"
same,binding signal,[7],"1.39 fold enrichment (6-mer frequency, TF over GST control)"
same,binding signal,[8],"1.13 fold enrichment (6-mer frequency, TF over GST control)"
same,binding signal,[9],"1.7 fold enrichment (6-mer frequency, TF over GST control)"
